HP1b binding inh – inhibitors of HP1-beta chromodomain binding to methylated histone tails; AlphaScreen HP1-beta / biotin-H3K9me3 peptide binding; Potency, µM (doses to about 114 µM), without a hit: at the highest dose activity change, negative = inhibition, most hits filed as inhibitors; hit rate 0.56% among 390,000; AID 540317; also: nearly all actives have a fitted effect of over 70% in size
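AlphaScreen: HP1-beta (50 nM) preformed 30 min with biotin-H3(1-18)K9me3 peptide (50 nM) in PBS pH 7.4, 0.01% Tween-20. Compound added for 30 min at RT, then streptavidin donor/nickel chelate acceptor beads (10 ug/mL) for 30 min.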
G9a inh – G9a (human) methyltransferase inhibition | Q96KQ7 | G9a H3K9 monomethylation, AlphaScreen, 2 h | Potency, µM (titrated, usually from 102 µM), inactives show at the highest dose activity, negative = inhibition, usual class: inhibitors | hit rate 8.8% among 350,000 | AID 504332; also: % is scaled to controls: 0 for no effect and ±100 for the full control effect; nearly all actives have a fitted effect of over 75% in size
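Readings reflect AlphaScreen signal from monomethyl-H3K9 antibody detection. HMT at 20 nM; substrate b-H3K9 500 nM; cofactor SAM 20 uM; 2 h RT reaction; compounds tested as titrations in qHTS with 15 min preincubation.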
BAZ2B block – BAZ2B (human) inhibition | Q9UIF8 | AlphaScreen BAZ2B-H3K14Ac peptide displacement | Potency, µM (titrated, usually from 114 µM), inactives show at the top dose activity change, negative = inhibition, hits mostly inhibitors | hit rate 4.4% among 360,000; also: % is scaled to controls: 0 for no effect and ±100 for the full control effect; nearly all actives have a fitted effect of over 60% in size
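In this displacement format the biotinylated H3(5-23) peptide acetylated at Lys14 serves as ligand at 50 nM, with BAZ2B at 50 nM in PBS pH 7.4 containing 0.01% Tween-20. Donor and acceptor beads are 10 ug/mL final.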
Sfp PPTase inh – inhibitors of Bacillus subtilis Sfp phosphopantetheinyl transferase. Q9F4F7. AID 1490. hit rate 3.5% among 310,000. Biochemical Sfp PPTase activity, qHTS. Potency, µM, for the others: largest response in the series, negative = inhibition, actives largely listed as inhibitors;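 also: the enzyme is Sfp with the accession as filed and its product quenches rhodamine fluorescence; 0% = enzyme reaction without inhibitor and -100% = no enzyme wells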
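Compounds were incubated with enzyme (final 15 nM) for 15 min at room temperature before substrate addition started the reaction. Fluorescence at 525 nm excitation, 598 nm emission was recorded immediately and after 30 minutes.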
TDP1 block – TDP1 (human) enzyme inhibition; recombinant TDP1, AlphaScreen DNA substrate cleavage; Q9NUW8; hit rate 0.28% among 350,000; Potency, µM (top dose mostly 130 µM), for the others: at the top dose activity change, negative = inhibition, actives largely listed as inhibitors; also: % is scaled to controls: 0 for no effect and ±100 for the full control effect; nearly all actives have a fitted effect of over 40% in size
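Recombinant E. coli-expressed Tdp1 (1 nM) preincubated with compound 15 min at RT, then 5'-biotin/3'-phosphotyrosine-FITC DNA substrate (15 nM) added for 5 min. AlphaScreen beads (10 ug/ml) added, 10 min RT; tyrosine-FITC cleavage read as signal loss.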
JMJD2A Tudor inh – JMJD2A Tudor domain (human) inhibition. AlphaScreen JMJD2A-Tudor / H3K4me3 peptide binding. O75164. Potency, µM (titrated, usually from 114 µM), for inactives: at the highest dose activity change, negative = inhibition, hits mostly inhibitors. hit rate 4.4% among 390,000. AID 504339; also: % is scaled to controls: 0 for no effect and ±100 for the full control effect; nearly all actives have a fitted effect of over 50% in size
Target sequence (O75164 whole entry, looked up, the tested form may be a part): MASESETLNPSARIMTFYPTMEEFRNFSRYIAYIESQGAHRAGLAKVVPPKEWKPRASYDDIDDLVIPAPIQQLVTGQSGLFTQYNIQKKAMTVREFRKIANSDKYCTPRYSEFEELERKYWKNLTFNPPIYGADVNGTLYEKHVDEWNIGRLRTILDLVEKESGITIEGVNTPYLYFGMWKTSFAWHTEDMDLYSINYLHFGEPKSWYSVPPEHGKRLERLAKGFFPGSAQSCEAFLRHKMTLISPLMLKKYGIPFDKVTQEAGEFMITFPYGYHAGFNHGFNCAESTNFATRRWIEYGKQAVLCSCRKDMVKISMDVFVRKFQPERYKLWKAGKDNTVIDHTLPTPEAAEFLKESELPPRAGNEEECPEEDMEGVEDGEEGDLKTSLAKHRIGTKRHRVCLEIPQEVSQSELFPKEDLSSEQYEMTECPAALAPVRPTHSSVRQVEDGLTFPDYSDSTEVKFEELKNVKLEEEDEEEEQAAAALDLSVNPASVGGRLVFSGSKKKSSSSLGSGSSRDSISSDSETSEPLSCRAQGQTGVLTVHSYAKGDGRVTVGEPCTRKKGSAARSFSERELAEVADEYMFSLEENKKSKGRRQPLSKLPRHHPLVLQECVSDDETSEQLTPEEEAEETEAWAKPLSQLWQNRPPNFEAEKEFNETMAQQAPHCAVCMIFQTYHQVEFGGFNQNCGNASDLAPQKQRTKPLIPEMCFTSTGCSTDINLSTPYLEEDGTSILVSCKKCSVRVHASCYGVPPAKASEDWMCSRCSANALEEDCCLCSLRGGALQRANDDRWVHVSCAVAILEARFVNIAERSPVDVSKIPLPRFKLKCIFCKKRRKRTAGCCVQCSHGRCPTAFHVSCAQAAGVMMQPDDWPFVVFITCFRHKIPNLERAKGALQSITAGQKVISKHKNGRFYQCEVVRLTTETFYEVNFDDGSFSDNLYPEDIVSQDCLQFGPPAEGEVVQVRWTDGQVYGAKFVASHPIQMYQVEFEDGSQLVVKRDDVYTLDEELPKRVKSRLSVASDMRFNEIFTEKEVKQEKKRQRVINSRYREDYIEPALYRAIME
Active calls of the source: *; [ ] = dose if it differs, or a comment. The list is not random: actives were taken first. Their share in the collection is about 12%. Calls follow the shape of the dose curve; as a rule, active = well fitted curve in the direction sought with a large enough effect; inconclusive = small, poorly fitted or top-dose-only effect, or another doubt; inactive = no such curve, though single readings can be large; an effect the other way counts as inactive or inconclusive. Potency is read from the fitted curve at half-maximal effect.

For Cc1cc(N=Cc2c(O)n(-c3ccc(C)c(C)c3)c(=O)c3ccccc23)no1 the results were G9a inh -6.6%[59 µM], BAZ2B block -16.3%, Sfp PPTase inh -14.7% and TDP1 block 1.8%.
Screening O=S(=O)(Nc1nc2c(s1)CCCC2)c1ccc(F)cc1 returned HP1b binding inh 19.6%, G9a inh 10µM*, BAZ2B block -38.7%, Sfp PPTase inh 16.6%, TDP1 block 1.0% and JMJD2A Tudor inh -6.5%.
Screening CC(=O)N[C@H]1[C@@H](O[C@@H](C)C(=O)O)[C@H](O)[C@H](CO)O[C@@H]1O returned G9a inh 18.4%[21.5 µM], Sfp PPTase inh 14.8% and TDP1 block 12.8%[21 µM].
Screening O=C(OCc1cc2ccccc2[nH]c1=O)c1ccco1 returned HP1b binding inh 24.6%, G9a inh -0.6%[12.7 µM], BAZ2B block 1.3%, Sfp PPTase inh -9.9%, TDP1 block 8.0% and JMJD2A Tudor inh -9.0%.
For Cc1cccc(-n2cnc3cc([N+](=O)[O-])ccc32)c1 the results were HP1b binding inh -24.4%, G9a inh 11.2µM*, BAZ2B block inconclusive, Sfp PPTase inh -27.1%, TDP1 block 5.4% and JMJD2A Tudor inh -20.5%.
CCc1nnc(NC(=O)c2ccc(S(=O)(=O)N3CCCC(C)C3)cc2)o1 (stereo not given) was read as HP1b binding inh 42.0%, G9a inh 61.7%, BAZ2B block 89.1µM*, Sfp PPTase inh 8.2%, TDP1 block 6.2% and JMJD2A Tudor inh -25.9%.
Screening COCCN(C(=O)CSc1nnc(-c2ccccc2C)n1C)c1c(N)n(Cc2ccccc2)c(=O)[nH]c1=O returned HP1b binding inh 1.0%, G9a inh 8.91µM*, BAZ2B block -11.8%, Sfp PPTase inh 5.8%, TDP1 block 2.3% and JMJD2A Tudor inh -18.5%.
For Cc1cc(NC(=O)CSc2nc3ccsc3c(=O)n2Cc2ccccn2)n[nH]1 the results were HP1b binding inh 18.0%, G9a inh 102.2%[59 µM], BAZ2B block 79.4µM*, Sfp PPTase inh 13.3%, TDP1 block 4.8% and JMJD2A Tudor inh -35.8%.
`CC(C)N=C(N)/N=C(\N)Nc1ccc(Cl)cc1` gave G9a inh 13.2%[21.5 µM], Sfp PPTase inh 11.2% and TDP1 block 4.3%[56.1 µM].
Screening C/C(CC1CC2=C(CC1(C)C)C(C)(C)CCC2)=N\NC(N)=S (stereo not given) returned HP1b binding inh inconclusive, G9a inh 31.6µM*, BAZ2B block -21.3%, Sfp PPTase inh inconclusive, TDP1 block 6.6% and JMJD2A Tudor inh -33.7%.
`CC(C)NCc1c(O)c(Br)cc2oc3c(c12)CCCC3` gave HP1b binding inh 7.6%, G9a inh inconclusive, BAZ2B block 4.5%, Sfp PPTase inh 3.9%, TDP1 block 0.0% and JMJD2A Tudor inh -35.4%.
Cc1ccc(C(=O)Nc2ccccc2C(=O)N2CCOCC2)cc1[N+](=O)[O-] was read as HP1b binding inh 5.4%, G9a inh -7.5%[59 µM], BAZ2B block 3.5%, Sfp PPTase inh 10.1%, TDP1 block 0.0% and JMJD2A Tudor inh -12.2%.
For Cc1ccc2c(=O)c3cccc(CC(=O)O)c3oc2c1C the results were Sfp PPTase inh -8.0% and TDP1 block -14.1%.
Screening CCN(CC(=O)Nc1ccccc1C(F)(F)F)C(=O)CN1C(=O)NC(C)(c2ccccc2)C1=O (stereo not given) returned HP1b binding inh 19.3%, G9a inh -43.2%, BAZ2B block -2.6%, TDP1 block 0.5% and JMJD2A Tudor inh -9.7%.
O=C(O)c1cc(-n2c(/C=C\c3ccc(F)cc3)nc3ccccc3c2=O)ccc1Cl was read as HP1b binding inh 13.1%, G9a inh -4.2%[59 µM], BAZ2B block -9.2%, TDP1 block 0.0% and JMJD2A Tudor inh -12.2%.
`COc1ccc(C2C(C(C)=O)=C(O)C(=O)N2CCc2c[nH]c3ccccc23)cc1OC` (stereo not given) gave HP1b binding inh 26.7%, G9a inh 25.1µM*, BAZ2B block -32.9%, Sfp PPTase inh -5.8%, TDP1 block 7.9% and JMJD2A Tudor inh -14.6%.
